The source of these data is PubChem BioAssay (NCI).

Holding throughout (assay): NCI-60 one-dose screen, 48 h (100 = growth as untreated, 0 = no growth, -100 = all killed)
One test concerns DU-145 prostate. The settings on record: 10 µM unless noted.
A further test concerns K-562 leukemia. To be noted: 10 µM unless noted.
In another test the test system is MALME-3M melanoma. To be noted: 10 µM unless noted.
In the next test the test system is MDA-MB-231 breast. To be noted: 10 µM unless noted.
The subject of a further test is RXF 393 renal. To be noted: 10 µM unless noted.
The subject of a further test is SF-268 CNS. To be noted: 10 µM unless noted.
The subject of another test is SF-295 CNS. To be noted: 10 µM unless noted.
For another test, the system named is SF-539 CNS. To be noted: 10 µM unless noted.
The test system of a further test is UACC-257 melanoma. To be noted: 10 µM unless noted.
For a further test, the system named is M14 melanoma. The settings on record: 10 µM unless noted.
A further test concerns HCT-15 colon. The settings on record: 10 µM unless noted.
The next test deals with HT29 colon. To be noted: 10 µM unless noted.
A further test relates to SNB-75 CNS. The settings on record: 10 µM unless noted.
For another test, the system named is SNB-19 CNS. To be noted: 10 µM unless noted.
In a further test the test system is U251 CNS. To be noted: 10 µM unless noted.
The next test concerns PC-3 prostate. The settings on record: 10 µM unless noted.
Another test relates to SK-MEL-5 melanoma. The settings on record: 10 µM unless noted.
The next test concerns UACC-62 melanoma. To be noted: 10 µM unless noted.
In another test the test system is SK-MEL-28 melanoma. To be noted: 10 µM unless noted.
The subject of a further test is LOX IMVI melanoma. To be noted: 10 µM.

About 83,000 compounds went through this panel and 20% of them were active in at least one assay; those are over-represented in the sample as a whole.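 Results are percent growth after 48 hours of single-concentration exposure. 100 means growth as in untreated cells, lower positive values show inhibition; negative values down to -100 show cell death.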 Values without a mark were called inactive. Activity calls are given as the source filed them. How the source made its calls: active means growth percent below 10; inactive means the rest.

Take `C=C1CCC2C3(C)COC(c4cccc(F)c4)OC3CCC2(C)C1C/C=C1/C(=O)OCC1O` (centres undefined): the growth was 4.04% (active) in the test on DU-145 prostate; 10.5% with K-562 leukemia; -41.9% (active) in the test on MALME-3M melanoma; -32.8% (active) in the test with MDA-MB-231 breast; -70.5% (active) in the test with RXF 393 renal; 67.9% with SF-268 CNS. The growth in the test with SF-295 CNS was 2.97% (active); in the test with SF-539 CNS, -72.5% (active); in the test on UACC-257 melanoma, -28.8% (active); in the test with M14 melanoma, -40.7% (active); in the test with HCT-15 colon, -23.6% (active); with HT29 colon it was -1.9% (active). For the same compound, the growth with SNB-75 CNS was 54.1%; in the test with SNB-19 CNS it was 30.1%; in the test with U251 CNS, -90% (active); in the test on PC-3 prostate, -17.5% (active); with SK-MEL-5 melanoma it was -19.3% (active); in the test on UACC-62 melanoma, 2.91% (active). Moreover, the growth with SK-MEL-28 melanoma was -26.2% (active).
For the compound `Cc1ccc(C(=O)NN2C(=O)/C(=C/C=C/c3ccc([N+](=O)[O-])o3)SC2=S)cc1`, the growth in the test on DU-145 prostate was -100% (active); in the test with K-562 leukemia, 6.34% (active); in the test on MALME-3M melanoma it was -98% (active); in the test with MDA-MB-231 breast, -96.4% (active); in the test on RXF 393 renal, -90% (active); with SF-268 CNS, -86.7% (active). Besides, the growth was -87.6% (active) in the test on SF-295 CNS; -96.6% (active) in the test on SF-539 CNS; -81.5% (active) in the test on UACC-257 melanoma; -70.6% (active) in the test with M14 melanoma; -66.1% (active) in the test with HCT-15 colon; -74.3% (active) in the test on HT29 colon. Besides, the growth was -85% (active) with SNB-75 CNS; -100% (active) in the test with SNB-19 CNS; -98.9% (active) in the test on U251 CNS; -15.1% (active) with PC-3 prostate; -100% (active) with SK-MEL-5 melanoma; -92.4% (active) in the test with UACC-62 melanoma. The growth with LOX IMVI melanoma is -90.9% (active); in the test with SK-MEL-28 melanoma, -94.3% (active).
As to `c1ccc(-c2csc(Nc3cccc(Nc4nc(-c5ccccc5)cs4)c3)n2)cc1`, the growth in the test with DU-145 prostate is 58.9%; in the test with K-562 leukemia, 26.6%; in the test on MALME-3M melanoma, 52.8%; in the test on MDA-MB-231 breast, 48%; in the test with RXF 393 renal, 63.8%; in the test on SF-268 CNS it was 40.6%. The growth with SF-295 CNS is 37.6%; in the test with SF-539 CNS, 57.7%; with UACC-257 melanoma it was 46.1%; in the test on M14 melanoma, 47.8%; with HCT-15 colon, 30.5%; in the test with HT29 colon, 39.4%. Also, the growth in the test on SNB-75 CNS was 48.6%; in the test with SNB-19 CNS it was 58%; in the test on U251 CNS, 51.2%; with PC-3 prostate, 32.1%; in the test with SK-MEL-5 melanoma, 21%; in the test with UACC-62 melanoma, 50.3%. Also, the growth in the test on SK-MEL-28 melanoma is 60.9%.
As for `CN(C)c1nc(NCCNS(=O)(=O)c2ccc(C(=O)/C=C/c3ccc(Cl)cc3)cc2)nc(Nc2ccc(F)cc2)n1`, the growth in the test on DU-145 prostate is -23.1% (active); with K-562 leukemia, 1.01% (active); with MALME-3M melanoma, -46.6% (active); with MDA-MB-231 breast it was -61.4% (active); with RXF 393 renal it was -81.3% (active); in the test on SF-268 CNS, 3.35% (active). The growth with SF-295 CNS is -26.6% (active); in the test with SF-539 CNS, -98% (active); in the test on UACC-257 melanoma, -4.45% (active); in the test on M14 melanoma, -65.8% (active); in the test with HCT-15 colon, -84.4% (active); in the test on HT29 colon, -97.5% (active). Also, the growth was 13.9% with SNB-75 CNS; -5.63% (active) in the test on SNB-19 CNS; -99.8% (active) in the test with U251 CNS; -65.9% (active) in the test with PC-3 prostate; -64.9% (active) with SK-MEL-5 melanoma; -56.8% (active) in the test with UACC-62 melanoma. Moreover, in the test on SK-MEL-28 melanoma, the growth is -85.5% (active).
In the case of `CCN1C(=O)N(CC)C2NNC(Sc3c(C(=O)O)c4ccccc4n(C4CCCC4)c3=O)=NC21` (centres undefined), the growth is 2.94% (active) with DU-145 prostate; 13.9% in the test on K-562 leukemia; 72.4% in the test on MALME-3M melanoma; 12.3% with MDA-MB-231 breast; 50.2% with RXF 393 renal; 39.2% in the test on SF-268 CNS. In addition, the growth in the test on SF-295 CNS was 8% (active); in the test on SF-539 CNS it was -24.7% (active); with UACC-257 melanoma, 58.7%; with M14 melanoma, -7.72% (active); with HCT-15 colon, 14.7%; in the test on HT29 colon, 0.444% (active). In addition, the growth in the test on SNB-75 CNS was 20.9%; with SNB-19 CNS, 38.8%; in the test with U251 CNS, 8.79% (active); with PC-3 prostate it was 36.3%; in the test with SK-MEL-5 melanoma, 13.8%; in the test with UACC-62 melanoma, 47.4%. In addition, in the test on SK-MEL-28 melanoma, the growth is 54.8%.
On to `CC(=O)Nc1ccc(C(=O)NC(=S)Nc2ccc(S(N)(=O)=O)cc2)cc1`, for which the growth in the test with DU-145 prostate was 105%; with K-562 leukemia, 86.6%; with MALME-3M melanoma it was 89.9%; in the test on MDA-MB-231 breast, 99.3%; in the test with RXF 393 renal, 93.2%; in the test with SF-268 CNS it was 97.1%. In addition, the growth in the test with SF-295 CNS was 102%; with SF-539 CNS it was 90.7%; with UACC-257 melanoma, 95.2%; in the test with M14 melanoma, 93.6%; in the test with HCT-15 colon it was 106%; with HT29 colon it was 92.6%. Also, the growth was 78.1% in the test on SNB-75 CNS; 98.4% in the test with SNB-19 CNS; 94.2% in the test with U251 CNS; 97.9% in the test on PC-3 prostate; 88.3% in the test on SK-MEL-5 melanoma; 86.9% in the test on UACC-62 melanoma. Also, the growth in the test with SK-MEL-28 melanoma is 97%.
In the case of `COc1ccc(-c2c(Nn3cnnn3)no[n+]2[O-])cc1`, the growth in the test on DU-145 prostate was 63.1%; in the test on K-562 leukemia, 30.2%; in the test on MALME-3M melanoma, 62.2%; in the test with MDA-MB-231 breast, 38.8%; in the test with RXF 393 renal it was 42.5%; in the test with SF-268 CNS, 66.3%. Also, the growth is 51.6% with SF-295 CNS; 56.3% with SF-539 CNS; 71.8% in the test with UACC-257 melanoma; 59.9% with M14 melanoma; 31.3% with HCT-15 colon; 39.4% in the test with HT29 colon. Moreover, the growth with SNB-75 CNS is 29.6%; in the test on SNB-19 CNS, 71%; in the test with U251 CNS, 55.4%; in the test on PC-3 prostate, 59.4%; in the test with SK-MEL-5 melanoma it was 75.7%; in the test on UACC-62 melanoma, 47.5%. Moreover, the growth in the test with SK-MEL-28 melanoma was 85.5%.
